Source: the supplement of paper PMC11732987, “Enantioselective OTUD7B fragment discovery through chemoproteomics screening and high-throughput optimisation” (Communications Chemistry, 2025)

Key:
Assay in all cases: log2 ratio of Biotin-Ahx-Ub-VS probe labelling (fragment/DMSO); higher = less target engagement (more negative = stronger competition), active = hit call of the paper (q ≤ 0.05, log2 ratio ≤ -1)
Conditions in all cases: compound concentration: 200 uM; treatment time: 3 h
OTUD6B = biological target: T1, OTUD6B (UniProt Q8N6M0)
T1 sequence (whole entry): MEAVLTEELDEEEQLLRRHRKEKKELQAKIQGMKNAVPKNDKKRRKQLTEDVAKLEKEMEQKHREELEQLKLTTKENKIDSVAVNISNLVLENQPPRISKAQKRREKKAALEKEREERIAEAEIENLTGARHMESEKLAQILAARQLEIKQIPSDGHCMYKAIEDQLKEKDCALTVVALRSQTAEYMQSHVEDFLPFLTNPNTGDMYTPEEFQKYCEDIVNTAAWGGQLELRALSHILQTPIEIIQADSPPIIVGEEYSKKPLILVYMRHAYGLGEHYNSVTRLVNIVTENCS
Method in brief: (§1)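 Using Biotin-Ahx-Ub-VS at 0.5 µM final for 1 h, DUBs were labelled in HEK293T lysate (495 µg per sample) that had first been treated in triplicate with fragment at 200 µM or vehicle for 3 h. NeutrAvidin enrichment, LysC and trypsin digestion and diaPASEF LC-MS/MS followed. Spectronaut label-free quantities were global-median-normalised. Values are average log2 fragment/vehicle ratios by unpaired t-test, using proteins with ≥2 unique peptides.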

OTUD7B = biological target: T2, OTUD7B (UniProt Q6GQQ9)
T2 sequence (whole entry): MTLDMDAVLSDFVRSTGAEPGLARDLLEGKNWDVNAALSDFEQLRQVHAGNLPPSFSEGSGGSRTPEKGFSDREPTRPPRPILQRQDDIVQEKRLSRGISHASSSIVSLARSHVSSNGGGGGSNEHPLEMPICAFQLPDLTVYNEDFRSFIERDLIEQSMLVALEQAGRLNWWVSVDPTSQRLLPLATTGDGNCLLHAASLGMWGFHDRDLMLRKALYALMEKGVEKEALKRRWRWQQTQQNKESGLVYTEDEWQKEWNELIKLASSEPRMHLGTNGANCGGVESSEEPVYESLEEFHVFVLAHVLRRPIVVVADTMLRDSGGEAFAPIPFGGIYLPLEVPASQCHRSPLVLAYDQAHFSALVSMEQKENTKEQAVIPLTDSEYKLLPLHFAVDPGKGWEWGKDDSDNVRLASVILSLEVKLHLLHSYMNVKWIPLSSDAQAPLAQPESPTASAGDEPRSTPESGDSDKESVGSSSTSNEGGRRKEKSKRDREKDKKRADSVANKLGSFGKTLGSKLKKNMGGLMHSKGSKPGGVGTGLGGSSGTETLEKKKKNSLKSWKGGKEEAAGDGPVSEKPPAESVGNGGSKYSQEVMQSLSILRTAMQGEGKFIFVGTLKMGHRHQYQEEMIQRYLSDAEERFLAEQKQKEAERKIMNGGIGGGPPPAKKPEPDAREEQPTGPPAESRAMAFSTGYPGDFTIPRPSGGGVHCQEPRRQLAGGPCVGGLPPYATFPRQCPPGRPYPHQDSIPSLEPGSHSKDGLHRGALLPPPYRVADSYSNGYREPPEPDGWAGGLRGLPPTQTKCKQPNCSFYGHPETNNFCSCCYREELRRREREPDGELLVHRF
Method in brief: as §1

PRPF8 = PRPF8 (UniProt Q6P2Q9)
Method in brief: as §1

PSMD7 = biological target: T3, PSMD7 (UniProt P51665)
T3 sequence (whole entry): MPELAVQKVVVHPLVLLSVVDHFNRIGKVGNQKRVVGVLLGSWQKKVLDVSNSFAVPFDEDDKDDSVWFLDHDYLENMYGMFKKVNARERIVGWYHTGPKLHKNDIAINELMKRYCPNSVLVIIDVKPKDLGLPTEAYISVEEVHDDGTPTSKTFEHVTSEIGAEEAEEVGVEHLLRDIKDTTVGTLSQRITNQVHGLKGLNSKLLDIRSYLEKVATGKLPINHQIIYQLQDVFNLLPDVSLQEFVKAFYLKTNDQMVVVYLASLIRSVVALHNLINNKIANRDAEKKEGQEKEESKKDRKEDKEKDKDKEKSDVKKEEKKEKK
Method in brief: as §1

UCHL1 = UCHL1 (UniProt P09936)
Method in brief: as §1

UCHL3 = biological target: T4, UCHL3 (UniProt P15374)
T4 sequence (whole entry): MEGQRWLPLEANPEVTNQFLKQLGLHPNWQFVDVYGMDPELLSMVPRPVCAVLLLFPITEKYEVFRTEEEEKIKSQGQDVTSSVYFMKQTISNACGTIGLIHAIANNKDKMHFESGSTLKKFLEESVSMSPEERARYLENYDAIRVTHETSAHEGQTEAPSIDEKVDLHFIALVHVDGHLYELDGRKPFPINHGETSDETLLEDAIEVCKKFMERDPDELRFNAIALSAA
Method in brief: as §1

UCHL5 = biological target: T5, UCHL5 (UniProt Q9Y5K5)
T5 sequence (whole entry): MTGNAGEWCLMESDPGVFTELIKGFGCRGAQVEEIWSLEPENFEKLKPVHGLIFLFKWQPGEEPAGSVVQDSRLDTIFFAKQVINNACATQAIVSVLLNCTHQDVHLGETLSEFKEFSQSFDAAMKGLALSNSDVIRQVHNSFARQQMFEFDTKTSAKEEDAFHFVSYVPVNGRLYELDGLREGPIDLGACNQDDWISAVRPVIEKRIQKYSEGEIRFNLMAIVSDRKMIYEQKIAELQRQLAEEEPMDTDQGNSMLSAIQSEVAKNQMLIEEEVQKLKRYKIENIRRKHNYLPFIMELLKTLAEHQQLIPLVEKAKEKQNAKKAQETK
Method in brief: as §1

USP10 = USP10 (UniProt Q14694)
Method in brief: as §1

USP15 = biological target: T6, USP15 (UniProt Q9Y4E8)
T6 sequence (whole entry): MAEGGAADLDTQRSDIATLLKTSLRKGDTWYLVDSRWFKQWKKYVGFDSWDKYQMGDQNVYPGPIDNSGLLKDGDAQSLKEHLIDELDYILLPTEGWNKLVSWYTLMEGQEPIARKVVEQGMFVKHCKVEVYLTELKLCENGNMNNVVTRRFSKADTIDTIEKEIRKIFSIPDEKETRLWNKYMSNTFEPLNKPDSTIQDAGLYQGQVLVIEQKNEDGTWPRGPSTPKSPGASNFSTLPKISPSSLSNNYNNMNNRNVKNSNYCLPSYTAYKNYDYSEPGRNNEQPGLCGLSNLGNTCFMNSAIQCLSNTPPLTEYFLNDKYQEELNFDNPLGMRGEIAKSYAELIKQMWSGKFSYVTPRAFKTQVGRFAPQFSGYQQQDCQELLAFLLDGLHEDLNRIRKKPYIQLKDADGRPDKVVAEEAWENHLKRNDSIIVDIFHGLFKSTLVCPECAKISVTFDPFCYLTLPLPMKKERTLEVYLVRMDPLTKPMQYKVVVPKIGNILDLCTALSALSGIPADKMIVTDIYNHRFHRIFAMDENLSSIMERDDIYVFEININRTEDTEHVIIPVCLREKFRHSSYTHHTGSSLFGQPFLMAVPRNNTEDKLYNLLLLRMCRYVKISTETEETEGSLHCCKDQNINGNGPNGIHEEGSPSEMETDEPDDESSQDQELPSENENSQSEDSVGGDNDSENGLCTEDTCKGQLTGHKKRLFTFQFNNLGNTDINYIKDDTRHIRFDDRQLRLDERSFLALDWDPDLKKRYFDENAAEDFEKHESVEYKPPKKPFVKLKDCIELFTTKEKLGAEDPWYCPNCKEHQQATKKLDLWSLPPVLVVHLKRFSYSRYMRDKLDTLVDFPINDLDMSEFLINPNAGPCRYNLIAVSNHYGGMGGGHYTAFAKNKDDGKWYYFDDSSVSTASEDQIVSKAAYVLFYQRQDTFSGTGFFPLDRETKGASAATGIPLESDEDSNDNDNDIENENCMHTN
Method in brief: as §1

Measured: log2 ratio of Biotin-Ahx-Ub-VS probe labelling

USP10, sequence (Q14694 whole entry): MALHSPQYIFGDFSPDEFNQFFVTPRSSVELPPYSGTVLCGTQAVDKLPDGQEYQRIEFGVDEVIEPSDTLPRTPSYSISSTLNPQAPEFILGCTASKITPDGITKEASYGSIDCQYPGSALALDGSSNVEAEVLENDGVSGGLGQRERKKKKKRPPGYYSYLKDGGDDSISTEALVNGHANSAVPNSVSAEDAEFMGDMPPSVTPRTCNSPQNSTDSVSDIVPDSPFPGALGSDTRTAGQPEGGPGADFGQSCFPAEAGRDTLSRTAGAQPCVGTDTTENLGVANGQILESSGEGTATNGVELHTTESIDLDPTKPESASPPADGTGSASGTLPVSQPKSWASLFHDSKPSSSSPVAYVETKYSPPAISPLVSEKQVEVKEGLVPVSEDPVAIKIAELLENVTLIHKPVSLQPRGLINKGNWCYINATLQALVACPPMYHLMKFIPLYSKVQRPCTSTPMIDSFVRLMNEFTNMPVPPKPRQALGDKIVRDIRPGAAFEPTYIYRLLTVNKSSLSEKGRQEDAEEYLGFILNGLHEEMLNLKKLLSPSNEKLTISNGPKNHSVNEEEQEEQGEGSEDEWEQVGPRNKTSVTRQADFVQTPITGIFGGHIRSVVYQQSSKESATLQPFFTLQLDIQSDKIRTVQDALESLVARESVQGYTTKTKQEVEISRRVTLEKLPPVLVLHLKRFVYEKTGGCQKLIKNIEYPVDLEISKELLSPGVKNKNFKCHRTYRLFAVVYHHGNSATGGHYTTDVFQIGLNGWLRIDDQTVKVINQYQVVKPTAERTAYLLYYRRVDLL
UCHL1, sequence (P09936 whole entry, looked up): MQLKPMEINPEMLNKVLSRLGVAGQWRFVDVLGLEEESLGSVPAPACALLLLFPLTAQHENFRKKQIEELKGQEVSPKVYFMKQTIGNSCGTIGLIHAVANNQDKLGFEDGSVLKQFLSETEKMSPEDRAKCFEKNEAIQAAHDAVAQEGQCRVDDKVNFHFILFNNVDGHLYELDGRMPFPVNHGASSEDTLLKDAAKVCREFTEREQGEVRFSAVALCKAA

CC(NC(=O)CCl)c1noc(Cc2ccccc2)n1 (centres undefined)
inactive: OTUD6B -0.409 | OTUD7B -0.724 | PRPF8 0.0633 | PSMD7 -0.49 | UCHL3 -0.00714 | UCHL5 -0.344 | USP10 0.046 | USP15 -0.331
active: UCHL1 -1.97
